# PMC11006913
# Columns and labels:
# Assay in all cases: PBM; 200 nM protein, PBS
# Details in all cases: dsDNA, one strand shown
# [1] = target: T1, PAX4 (Homo sapiens, UniProt O43316 9-242, F177Y)
# T1 sequence: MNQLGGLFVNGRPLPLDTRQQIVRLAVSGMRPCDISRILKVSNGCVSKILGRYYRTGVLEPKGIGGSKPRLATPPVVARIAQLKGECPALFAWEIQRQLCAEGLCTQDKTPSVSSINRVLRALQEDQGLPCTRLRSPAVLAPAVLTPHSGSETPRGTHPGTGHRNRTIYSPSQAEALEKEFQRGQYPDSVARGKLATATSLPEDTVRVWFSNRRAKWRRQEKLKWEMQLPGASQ
# [2] = target: PROP1 (Homo sapiens, UniProt O75360 56-141)
# [3] = target: PROP1 (Homo sapiens, UniProt O75360 56-141, F88S)
# [4] = target: VAX1 (Homo sapiens, UniProt Q5SQQ9 86-172)
# [5] = target: VAX1 (Homo sapiens, UniProt Q5SQQ9 86-172, T142I)
# [6] = target: VAX1 (Homo sapiens, UniProt Q5SQQ9 86-172, K157R)
# [7] = target: CRX (Homo sapiens, UniProt O43186 26-111, R41L)
# [8] = target: T2, NKX2-6 (Homo sapiens, UniProt A6NCS4 118-204, F151L)
# T2 sequence: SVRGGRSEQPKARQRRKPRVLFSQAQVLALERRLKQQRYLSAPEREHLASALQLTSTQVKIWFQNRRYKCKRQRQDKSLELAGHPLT
# [9] = target: HOXA4 (Homo sapiens, UniProt Q00056 201-287, W262F)
# [10] = target: PRRX1 (Homo sapiens, UniProt P54821 80-166)
# [11] = target: MSX2 (Homo sapiens, UniProt P35548 130-214)
# [12] = target: MSX2 (Homo sapiens, UniProt P35548 130-214, F161Y)
# [13] = target: HOXC10 (Homo sapiens, UniProt Q9NYD6 254-340, K271E)
# [14] = target: ALX3 (Homo sapiens, UniProt O95076 139-225)
# Sequence of ALX3 (O95076 139-225): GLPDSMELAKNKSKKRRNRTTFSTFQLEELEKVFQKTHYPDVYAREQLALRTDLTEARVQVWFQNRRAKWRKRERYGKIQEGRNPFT
# Sequence of HOXC10 (Q9NYD6 254-340 K271E): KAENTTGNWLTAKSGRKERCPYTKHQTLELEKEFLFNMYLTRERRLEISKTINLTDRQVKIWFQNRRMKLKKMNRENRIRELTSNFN
# Sequence of MSX2 (Homo sapiens, UniProt P35548 130-214, F161Y) (P35548 130-214 F161Y): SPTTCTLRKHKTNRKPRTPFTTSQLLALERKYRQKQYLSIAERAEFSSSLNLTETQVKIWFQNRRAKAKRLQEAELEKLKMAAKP
# Sequence of MSX2 (Homo sapiens, UniProt P35548 130-214) (P35548 130-214): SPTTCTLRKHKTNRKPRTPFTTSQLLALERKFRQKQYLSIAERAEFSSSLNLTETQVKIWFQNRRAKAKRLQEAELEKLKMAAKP
# Sequence of VAX1 (Homo sapiens, UniProt Q5SQQ9 86-172) (Q5SQQ9 86-172): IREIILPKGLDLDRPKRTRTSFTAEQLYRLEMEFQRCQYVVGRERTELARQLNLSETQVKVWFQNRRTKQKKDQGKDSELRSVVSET
# Sequence of VAX1 (Homo sapiens, UniProt Q5SQQ9 86-172, T142I) (Q5SQQ9 86-172 T142I): as the sequence (Q5SQQ9 86-172) above, with T57I counted along it
# Sequence of VAX1 (Homo sapiens, UniProt Q5SQQ9 86-172, K157R) (Q5SQQ9 86-172 K157R): as the sequence (Q5SQQ9 86-172) above, with K72R counted along it
# Sequence of CRX (O43186 26-111 R41L): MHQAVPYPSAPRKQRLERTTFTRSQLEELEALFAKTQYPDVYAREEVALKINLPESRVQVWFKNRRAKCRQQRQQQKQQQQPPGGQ
# Sequence of PROP1 (Homo sapiens, UniProt O75360 56-141, F88S) (O75360 56-141 F88S): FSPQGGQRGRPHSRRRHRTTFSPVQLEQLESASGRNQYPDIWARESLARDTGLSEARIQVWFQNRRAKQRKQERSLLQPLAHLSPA
# Sequence of HOXA4 (Q00056 201-287 W262F): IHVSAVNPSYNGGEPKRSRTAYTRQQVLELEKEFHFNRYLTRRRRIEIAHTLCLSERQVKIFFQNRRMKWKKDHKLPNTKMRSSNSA
# Sequence of PRRX1 (P54821 80-166): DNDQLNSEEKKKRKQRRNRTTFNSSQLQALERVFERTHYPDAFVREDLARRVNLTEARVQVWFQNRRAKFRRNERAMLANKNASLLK
# Sequence of PROP1 (Homo sapiens, UniProt O75360 56-141) (O75360 56-141): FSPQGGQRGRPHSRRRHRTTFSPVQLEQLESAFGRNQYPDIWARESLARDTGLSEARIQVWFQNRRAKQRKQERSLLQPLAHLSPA
sequence,measurement,setting,value
ATAATTCA,binding signal,[1],"11.1 upbm affinity estimate (log intensity, higher = more binding, comparable within an allelic series)"
CTAATATA,binding signal,[1],"10.9 upbm affinity estimate (log intensity, higher = more binding, comparable within an allelic series)"
TAATAGCA,binding signal,[2],"9.06 upbm affinity estimate (log intensity, higher = more binding, comparable within an allelic series)"
same,binding signal,[3],"7.3 upbm affinity estimate (log intensity, higher = more binding, comparable within an allelic series)"
AAGTTATT,binding signal,[4],"10.1 upbm affinity estimate (log intensity, higher = more binding, comparable within an allelic series)"
same,binding signal,[5],"9.9 upbm affinity estimate (log intensity, higher = more binding, comparable within an allelic series)"
same,binding signal,[6],"9.7 upbm affinity estimate (log intensity, higher = more binding, comparable within an allelic series)"
ATATAATC,binding signal,[4],"10.1 upbm affinity estimate (log intensity, higher = more binding, comparable within an allelic series)"
same,binding signal,[5],"10.1 upbm affinity estimate (log intensity, higher = more binding, comparable within an allelic series)"
same,binding signal,[7],"12.3 upbm affinity estimate (log intensity, higher = more binding, comparable within an allelic series)"
same,binding signal,[6],"9.94 upbm affinity estimate (log intensity, higher = more binding, comparable within an allelic series)"
AAGTGTTA,binding signal,[8],"10.7 upbm affinity estimate (log intensity, higher = more binding, comparable within an allelic series)"
ATCATGTC,binding signal,[9],"10.3 upbm affinity estimate (log intensity, higher = more binding, comparable within an allelic series)"
ATTTTAAC,binding signal,[10],"11.9 upbm affinity estimate (log intensity, higher = more binding, comparable within an allelic series)"
ATCATCGG,binding signal,[11],"10.9 upbm affinity estimate (log intensity, higher = more binding, comparable within an allelic series)"
same,binding signal,[12],"10.8 upbm affinity estimate (log intensity, higher = more binding, comparable within an allelic series)"
TCAACTAA,binding signal,[11],"11.2 upbm affinity estimate (log intensity, higher = more binding, comparable within an allelic series)"
same,binding signal,[12],"11 upbm affinity estimate (log intensity, higher = more binding, comparable within an allelic series)"
ATCAATCC,binding signal,[11],"11.1 upbm affinity estimate (log intensity, higher = more binding, comparable within an allelic series)"
same,binding signal,[12],"11.1 upbm affinity estimate (log intensity, higher = more binding, comparable within an allelic series)"
ATTTCTAA,binding signal,[11],"11.2 upbm affinity estimate (log intensity, higher = more binding, comparable within an allelic series)"
same,binding signal,[12],"11 upbm affinity estimate (log intensity, higher = more binding, comparable within an allelic series)"
AACAAGAG,binding signal,[11],"10.3 upbm affinity estimate (log intensity, higher = more binding, comparable within an allelic series)"
CAAATTCA,binding signal,[11],"10.9 upbm affinity estimate (log intensity, higher = more binding, comparable within an allelic series)"
same,binding signal,[12],"10.7 upbm affinity estimate (log intensity, higher = more binding, comparable within an allelic series)"
ACATGTTA,binding signal,[11],"10.7 upbm affinity estimate (log intensity, higher = more binding, comparable within an allelic series)"
GTAGTAAA,binding signal,[13],"11.1 upbm affinity estimate (log intensity, higher = more binding, comparable within an allelic series)"
ACTATTAT,binding signal,[14],"10.4 upbm affinity estimate (log intensity, higher = more binding, comparable within an allelic series)"
AACATAAA,binding signal,[13],"11.3 upbm affinity estimate (log intensity, higher = more binding, comparable within an allelic series)"
GGAAATAA,binding signal,[11],"11.7 upbm affinity estimate (log intensity, higher = more binding, comparable within an allelic series)"
same,binding signal,[12],"11.4 upbm affinity estimate (log intensity, higher = more binding, comparable within an allelic series)"
AGTCCTAA,binding signal,[11],"11.4 upbm affinity estimate (log intensity, higher = more binding, comparable within an allelic series)"
same,binding signal,[12],"11.2 upbm affinity estimate (log intensity, higher = more binding, comparable within an allelic series)"
ACCTCAAT,binding signal,[11],"11 upbm affinity estimate (log intensity, higher = more binding, comparable within an allelic series)"
same,binding signal,[12],"10.9 upbm affinity estimate (log intensity, higher = more binding, comparable within an allelic series)"
CATAAATG,binding signal,[13],"11.2 upbm affinity estimate (log intensity, higher = more binding, comparable within an allelic series)"
AATCGCAT,binding signal,[11],"10.9 upbm affinity estimate (log intensity, higher = more binding, comparable within an allelic series)"
same,binding signal,[12],"10.8 upbm affinity estimate (log intensity, higher = more binding, comparable within an allelic series)"
CAAATAAG,binding signal,[11],"11.1 upbm affinity estimate (log intensity, higher = more binding, comparable within an allelic series)"
same,binding signal,[12],"10.9 upbm affinity estimate (log intensity, higher = more binding, comparable within an allelic series)"
